Records with an inconclusive call do not appear. Values without a mark were called inactive. Calls of active or inactive are those of the source. Calls follow the shape of the dose curve; as a rule, active = well fitted inhibition curve with a large enough effect in the signal ratio, with a control signal flat (not every such curve was filed as active); inconclusive = small, poorly fitted or top-dose-only effect, or effect the other way, or a change in a side signal; inactive = no such curve, though single readings can be large or run the other way; the % refers to the signal ratio.
Biological target: Peroxisome proliferator-activated receptor delta (Homo sapiens) (UniProt Q03181)
Sequence (Q03181 whole entry, looked up): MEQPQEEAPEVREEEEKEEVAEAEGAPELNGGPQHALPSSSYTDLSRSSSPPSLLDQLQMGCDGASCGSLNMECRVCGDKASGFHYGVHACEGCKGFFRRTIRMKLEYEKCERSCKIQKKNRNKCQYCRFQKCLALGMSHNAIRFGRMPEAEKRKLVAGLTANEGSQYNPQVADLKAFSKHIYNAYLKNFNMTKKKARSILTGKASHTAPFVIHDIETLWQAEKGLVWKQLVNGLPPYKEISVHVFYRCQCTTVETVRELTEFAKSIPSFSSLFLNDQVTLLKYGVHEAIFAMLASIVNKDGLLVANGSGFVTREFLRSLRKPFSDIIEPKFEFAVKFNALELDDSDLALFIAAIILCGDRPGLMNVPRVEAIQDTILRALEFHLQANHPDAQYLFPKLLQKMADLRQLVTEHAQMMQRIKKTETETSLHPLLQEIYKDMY
Assay: qHTS assay for small molecule antagonists of peroxisome proliferator-activated receptor delta signaling (AID 588535)
Details: HEK293T PPARd-UAS-bla, beta-lactamase FRET ratio, 18 h; series mostly up to 76.7 µM; activity change, negative = inhibition: at the top concentration
Excerpt: NIH Chemical Genomics Center [NCGC] U.S. Environmental Protection Agency [EPA] National Institutes of Environmental Health Sciences [NIEHS] National Toxicology Program [NTP] NCGC Assay Overview The Peroxisome proliferator-activated receptors (PPARs) are lipid-activated transcription factors of the nuclear receptor superfamily with three distinct subtypes namely PPAR alpha, PPAR delta (also called PPAR beta) and PPAR gamma. All these subtypes heterodimerizes with Retinoid X receptor (RXR) and have different physiological functions. […] This role of PPAR delta implicates the potential use of its ligands in the treatment of metabolic disorders.
NCGC Assay Protocol Summary Using a beta-lactamase reporter-gene under control Peroxisome Proliferator-Activated Receptor delta (PPAR-delta) response element, a cell-based assay [GeneBLAzer (PPAR-delta-UAS-bla assay developed by Invitrogen] was used to measure PPAR-delta ligands signaling. GeneBLAzer PPAR-delta-UAS-bla HEK293T cells were used with assay medium containing 2% charcoal/dextran FBS. The assay was performed in clear bottom black Greiner 1536-well plates. Library compounds were measured for their ability to inhibit the reporter gene activity. Compounds were screened in a titration series in 1536-well format. The fluorescence intensity (405 nm excitation, 460/530 nm emission) was measured using an EnVision plate reader. […] Concentration-response titration points for each compound were fitted to the Hill equation yielding concentrations of half-maximal inhibition (IC50) and maximal response (efficacy) values. qHTS protocol for PPAR-delta beta-lactamase assay in antagonist mode [Step] [Parameter] [Value] [Description] 1. Reagent; 5 uL; 4000 cells/well 2. Incubation; 37 C for 5 hrs 3. Compounds; 23 nL; 0.59 nM to 92 uM 4. […] Incubation; 37 C for 18 hrs 7. Detection reagent; 1 uL of CCF4-dye 8. Incubation; RT for 2 hrs 9. Detection; Fluorescence; Envision plate reader

Structure (SMILES) | activity change, negative = inhibition [%] | Potency
O=C(Cl)c1cccc([N+](=O)[O-])c1 | -4.69 | 
CCCCCNCCCCC | -11.4 | 
CCCCCCCN | 3.1 | 
Clc1ccc(Cl)c(Cl)c1Cl |  | inactive
CCC(C)(C)OC | 5.51 | 
C=CCOC(=O)COCCC(C)C | 21.5 | 
Cc1cccc([N+](=O)[O-])c1C(=O)O | 2.3 | 
Nc1ccc(F)cc1F | -14.3 | 
O=C1CCC(=O)O1 | 0.787 | 
C=CC(=O)OCCCC | -20.7 | 
CC#N | -6.98 | 
Cc1ccccc1C(N)=O | 12 | 
Cc1cccc(C)c1[N+](=O)[O-] |  | inactive
Cc1ccccc1C#N | -16 | 
c1ccc2c(c1)ccc1ncccc12 | -16.7 | 
Cc1ccc(C)o1 | -11.7 | 
CCCCCCCCCCCCOCC1CO1 (stereo not given) | -6.26 | 
NC(=O)/N=N/C(N)=O | -21.5 | 
O=Cc1ccc(Cl)cc1 | -10.6 | 
Nc1cccc2c(=O)[nH][nH]c(=O)c12 | -14.4 | 

Structure (SMILES) | activity change, negative = inhibition [%] | Potency
c1ccc(Oc2ccccc2)cc1 |  | inactive
Cc1cc(C(=O)O)ccc1[N+](=O)[O-] | -15.8 | 
O=Cc1c(Cl)cccc1Cl | -34 | 
Cc1cc(C)cc(N)c1 | -3 | 
CCOCC(=O)O | -11.7 | 
CCCCC(CC)CO (stereo not given) | -16.2 | 
Cc1cccc2cccnc12 | -14.3 | 
O=[N+]([O-])c1ccc(CCO)cc1 | 7.12 | 
CC(=O)c1cccc([N+](=O)[O-])c1 | 3.74 | 
CCCCCCC=O | -18.9 | 
CCCCC/C=C/C=C/C=O | 8.28 | 
N#CCc1ccccc1[N+](=O)[O-] | 0.624 | 
CC(C)(c1cc(Br)c(OCC(Br)CBr)c(Br)c1)c1cc(Br)c(OCC(Br)CBr)c(Br)c1 (stereo not given) | -23 | 
NCCCCCCN | -0.722 | 
Cc1cccc(C)c1 | -17.9 | 
COCCOC(=O)c1ccccc1C(=O)OCCOC | -12.5 | 
CCc1ccccc1O | -34.4 | 
C/C(C=O)=C/c1ccccc1 | -10.5 | 
CCCOCC(C)OCC(C)O (stereo not given) | -16.9 | 
CCNc1ccccc1 | 5.01 | 

From PubChem BioAssay (NCATS)
